Results: PubChem BioAssay (Tox21)
Records with an inconclusive call do not appear. Calls of active or inactive are those of the source. Calls come from the whole dose curve.

test: qHTS assay to identify small molecule agonists of the NFkB signaling pathway - cell viability counter screen (AID 1159515); details: NFkB-bla ME-180 viability, CellTiter-Glo luminescence, 5 h; series mostly up to 61 µM; note: nearly all actives have a fitted effect of over 55% in size
Source text: National Center for Advancing Translational Sciences [NCATS]
NIH Chemical Genomics Center [NCGC]
U.S. Environmental Protection Agency [EPA]
National Institutes of Environmental Health Sciences [NIEHS]
National Toxicology Program [NTP]
U.S. Food and Drug Administration [FDA]
Transcription factors and their stimulated target gene expression play pivotal roles across many cellular processes including responses to environmental stimuli. Proper regulation of associated pathways is critical to maintain cell health and function. Constitutive activation of transcription factor pathways has been implicated in tumors as it may block cellular functions such as apoptosis and lead to invasion and metastasis. One important transcription factor that stimulates gene expression in response to cytokines, UV radiation, and other stimuli is nuclear factor-kappa B (NFkB). To measure activation of the NFkB pathway, the CellSensor NFkB-bla ME-180 cell line (Life Technologies, Carlsbad, CA) that stably expresses beta-lactamase reporter gene under the regulation of a NF-kB response element was used. This assay allows measurement of the NFkB pathway activity induced by compounds in a ME-180 cell line. This system quantitates NF-kB activity using a FRET-based assay system where beta-lactamase expression disrupts FRET, allowing for fluorescent measurement of activity. This cell line has been used to screen the Tox21 10K compound library and to identify compounds that induce the NFkB pathway activity. The cytotoxicity of the Tox21 compound library against the NFkB-bla ME-180 cell line was tested in parallel by measuring cell viability using the CellTiter-Glo assay in the same wells.
Tox21 Assay Protocol Summary:
NFkB-bla ME-180 cells were dispensed at 2,000 cells/6 uL of assay medium per well into black wall/clear-bottom 1536-well plates using a Multidrop Combi (ThermoFisher Scientific, Waltham, MA) dispenser. After the assay plates were incubated at 37 C and 5% CO2 for an overnight, 23 nL of compounds dissolved in DMSO, positive controls or DMSO only was transferred to the assay plate by a Pintool station (Kalypsys, San Diego, CA). The assay plates were incubated at 37 C and 5% CO2 for 5 hr. One uL of LiveBLAzer B/G FRET substrate (Life Technologies) was added using a Flying Reagent Dispenser (Aurora Discovery, San Diego, CA) and the plates were incubated at room temperature for 1.5 hr. Fluorescence intensity (405 nm excitation, 460 nm and 530 nm emissions) was measured using an Envision plate reader (PerkinElmer, Shelton, CT). For cytotoxicity, 3 ul/well of CellTiter-Glo reagent was added into the assay plates using an FRD. After 30 min incubation at room temperature, the luminescence intensity was measured using a ViewLux plate reader (PerkinElmer).

Question: For `CC(=O)OCc1ccco1`, which outcome is on record?
Answer: inactive

Question: Which outcome does the source give for `CCCOC(=O)c1ccccc1` here?
Answer: inactive

Question: For `COc1ccc(N)c(C)c1`, which outcome is on record?
Answer: inactive

Question: With `CC(C)OP(=O)(CP(=O)(OC(C)C)OC(C)C)OC(C)C` as the compound, how does the outcome read?
Answer: inactive

Question: Which outcome does the source give for `OC1C(O)C(O)C(O)C(O)C1O` (stereo not given) here?
Answer: inactive

Question: For `COc1ccc(C)cc1N`, which outcome is on record?
Answer: inactive

Question: With `CCNc1ccccc1` as the compound, how does the outcome read?
Answer: inactive

Question: Which outcome does the source give for `O=C(O)c1ccccc1C(=O)O` here?
Answer: inactive

Question: With `O=S(=O)(O)c1ccccc1` as the compound, how does the outcome read?
Answer: inactive

Question: With `CC(C)CCCCCCCOC(=O)CCCCC(=O)OCCCCCCCC(C)C` as the compound, how does the outcome read?
Answer: inactive

Question: For `COc1ccc([N+](=O)[O-])cc1N`, which outcome is on record?
Answer: inactive

Question: With `CC(C)(C#N)c1cc(Cn2cncn2)cc(C(C)(C)C#N)c1` as the compound, how does the outcome read?
Answer: inactive

Question: With `CCCCC(C=O)CC` (stereo not given) as the compound, how does the outcome read?
Answer: inactive

Question: For `CC(C)c1cccc(C(C)C)c1`, which outcome is on record?
Answer: inactive

Question: Which outcome does the source give for `NCCNCCN` here?
Answer: inactive

Question: For `O=C(O)CCCCCCCCC(=O)O`, which outcome is on record?
Answer: inactive

Question: Which outcome does the source give for `C=Cc1ccc(C)cc1` here?
Answer: inactive

Question: For `CCCCCCO`, which outcome is on record?
Answer: inactive

Question: For `CC(C)(Oc1ccc(CCNC(=O)c2ccc(Cl)cc2)cc1)C(=O)O`, which outcome is on record?
Answer: inactive

Question: Which outcome does the source give for `CC1(C)S[C@@H]2[C@H](NC(=O)COc3ccccc3)C(=O)N2[C@H]1C(=O)O` here?
Answer: inactive

Question: With `O=C(O)c1ccc(C(=O)O)c(C(=O)O)c1` as the compound, how does the outcome read?
Answer: inactive

Question: With `CCCCCC(=O)O` as the compound, how does the outcome read?
Answer: inactive

Question: For `CCCCCCCCCCCC(=O)OC`, which outcome is on record?
Answer: inactive

Question: With `CN(C)c1ccc(O)c2c1C[C@H]1C[C@H]3[C@H](N(C)C)C(=O)C(C(N)=O)=C(O)[C@@]3(O)C(=O)C1=C2O` as the compound, how does the outcome read?
Answer: inactive

Question: With `CCNC(=S)NCC` as the compound, how does the outcome read?
Answer: inactive

Question: With `CC(C)=CCl` as the compound, how does the outcome read?
Answer: inactive

Question: With `C[C@]12CC[C@@H]3c4ccc(O)cc4CC[C@H]3[C@@H]1C[C@@H](O)[C@@H]2O` as the compound, how does the outcome read?
Answer: inactive

Question: For `NCCN1CCNCC1`, which outcome is on record?
Answer: inactive

Question: Which outcome does the source give for `C=CCc1ccc(OC)c(OC)c1` here?
Answer: inactive

Question: With `O=C1c2ccccc2CCc2ccccc21` as the compound, how does the outcome read?
Answer: inactive

Question: With `CC1(C)CC(N)CC(C)(CN)C1` (stereo not given) as the compound, how does the outcome read?
Answer: inactive

Question: Which outcome does the source give for `O=C(O)Cn1c(=O)n(Cc2ccc(Br)cc2F)c(=O)c2ccc(Cl)cc21` here?
Answer: inactive

Question: Which outcome does the source give for `COCCOC(=O)c1ccccc1C(=O)OCCOC` here?
Answer: inactive

Question: With `Cc1ccc([N+](=O)[O-])cc1S(=O)(=O)O` as the compound, how does the outcome read?
Answer: inactive

Question: Which outcome does the source give for `CN(C)CCOC(=O)COc1ccc(Cl)cc1` here?
Answer: inactive

Question: With `c1ccc2c(c1)Cc1ccccc1-2` as the compound, how does the outcome read?
Answer: inactive

Question: With `CN(C)c1ccc(Cc2ccc(N(C)C)cc2)cc1` as the compound, how does the outcome read?
Answer: inactive

Question: Which outcome does the source give for `CC(CCO)CC(C)(C)C` (stereo not given) here?
Answer: inactive

Question: For `Cc1ccc(S(=O)(=O)N=C=O)cc1`, which outcome is on record?
Answer: inactive

Question: With `CCNc1cccc(C)c1` as the compound, how does the outcome read?
Answer: inactive
